“And” between values parts separate entries of the source, which are not always exact repeats. Equal values may be shown once. Inconclusive results are not listed. A call without a number means that no potency is given here. Unmarked numbers belong to inactive results. The source made the active and inactive calls. Unless noted, calls follow the shape of the dose curve; as a rule, active = well fitted curve in the direction sought with a large enough effect in the repeat runs; inconclusive = weak or mixed curves; inactive = no such curve, though single readings can be large; an effect the other way counts as inactive or inconclusive.
Experiments:
[1] = qHTS assay to identify small molecule antagonists of the thyroid receptor (TR) signaling pathway (AID 743065); also: nearly all actives have a fitted effect of over 55% in size; also: potency is read from the fitted curve at half-maximal effect
Method in brief: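 Antagonism measured as loss of luciferase signal in GH3 cells stably carrying a TRE-luciferase reporter, co-treated with compound and T3 (1 nM final) for 23.5 h at 37 C. Viability was read in the same well by CellTiter-Fluor.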

[2] = test system: thyroid hormone receptor (rat, GH3 cells); assay: qHTS assay to identify small molecule agonists of the thyroid receptor (TR) signaling pathway (AID 743066; calls by dose curve)
[3] = target: Estrogen receptor (Homo sapiens) (UniProt P03372); assay: qHTS assay to identify small molecule antagonists of the estrogen receptor alpha (ER-alpha) signaling pathway (AID 743069; active = well fitted curve in the direction sought with a large enough effect in the signal ratio in the repeat runs, not every such curve was filed as active; the % refers to the signal ratio)
Estrogen receptor (Homo sapiens), sequence (P03372 whole entry, looked up): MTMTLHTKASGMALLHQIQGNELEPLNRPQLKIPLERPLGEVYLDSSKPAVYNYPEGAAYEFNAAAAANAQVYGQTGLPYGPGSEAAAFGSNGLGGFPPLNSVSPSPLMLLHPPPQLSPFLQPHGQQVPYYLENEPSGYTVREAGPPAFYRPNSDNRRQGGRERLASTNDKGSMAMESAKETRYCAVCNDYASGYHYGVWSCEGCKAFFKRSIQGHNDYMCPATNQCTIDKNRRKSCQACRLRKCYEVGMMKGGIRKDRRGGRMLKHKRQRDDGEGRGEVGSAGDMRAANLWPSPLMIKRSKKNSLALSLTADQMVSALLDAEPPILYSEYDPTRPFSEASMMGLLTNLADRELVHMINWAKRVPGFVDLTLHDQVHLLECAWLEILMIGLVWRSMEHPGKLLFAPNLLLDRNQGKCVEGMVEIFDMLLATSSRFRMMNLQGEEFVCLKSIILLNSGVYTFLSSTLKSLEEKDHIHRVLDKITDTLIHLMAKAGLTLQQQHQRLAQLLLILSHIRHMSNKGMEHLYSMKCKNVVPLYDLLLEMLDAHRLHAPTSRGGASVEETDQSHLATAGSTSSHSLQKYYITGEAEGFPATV
Method in brief: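 Fluorescence intensity from a beta-lactamase FRET substrate served as the read-out. Cells: HEK293 with stably integrated ER-alpha-UAS-bla reporter. Agonist 17beta-estradiol was co-added with compounds; incubation 18 hr at 37C, substrate 2 hr at room temperature.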

[4] = target: Estrogen receptor (Homo sapiens) (UniProt P03372); assay: qHTS assay to identify small molecule agonists of the estrogen receptor alpha (ER-alpha) signaling pathway (AID 743075; calls by dose curve)
[5] = target: Estrogen receptor (Homo sapiens) (UniProt P03372); assay: qHTS assay to identify small molecule agonists of the estrogen receptor alpha (ER-alpha) signaling pathway using the BG1 cell line (AID 743079); also: nearly all actives have a fitted effect of over 20% in size; also: potency is read from the fitted curve at half-maximal effect
[6] = qHTS assay to identify small molecule antagonists of the estrogen receptor alpha (ER-alpha) signaling pathway using the BG1 cell line (AID 743080; calls by dose curve;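 also: BG1 cells stimulated with 17beta-estradiol alongside compound; series mostly up to about 70 µM; nearly all actives have a fitted effect of over 25% in size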)
Method in brief: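 Readout is ONE-Glo luminescence, taken 30 min at room temperature after reagent addition, preceded by a CellTiter-Fluor viability read; BG1-Luc-4E2 cells had received compound and 17beta-estradiol for 21.5 h at 37 C.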

[7] = qHTS assay to identify small molecule antagonists of the estrogen receptor alpha (ER-alpha) signaling pathway using the BG1 cell line - cell viability counter screen (AID 743081);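 also: compound given together with 17beta-estradiol as the ER stimulus; series mostly up to about 70 µM; nearly all actives have a fitted effect of over 45% in size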
[8] = target: Aromatase (Homo sapiens) (UniProt P11511); assay: qHTS assay to identify aromatase inhibitors (AID 743083); also: series mostly up to about 70 µM; nearly all actives have a fitted effect of over 55% in size
Aromatase (Homo sapiens), sequence (P11511 whole entry, looked up): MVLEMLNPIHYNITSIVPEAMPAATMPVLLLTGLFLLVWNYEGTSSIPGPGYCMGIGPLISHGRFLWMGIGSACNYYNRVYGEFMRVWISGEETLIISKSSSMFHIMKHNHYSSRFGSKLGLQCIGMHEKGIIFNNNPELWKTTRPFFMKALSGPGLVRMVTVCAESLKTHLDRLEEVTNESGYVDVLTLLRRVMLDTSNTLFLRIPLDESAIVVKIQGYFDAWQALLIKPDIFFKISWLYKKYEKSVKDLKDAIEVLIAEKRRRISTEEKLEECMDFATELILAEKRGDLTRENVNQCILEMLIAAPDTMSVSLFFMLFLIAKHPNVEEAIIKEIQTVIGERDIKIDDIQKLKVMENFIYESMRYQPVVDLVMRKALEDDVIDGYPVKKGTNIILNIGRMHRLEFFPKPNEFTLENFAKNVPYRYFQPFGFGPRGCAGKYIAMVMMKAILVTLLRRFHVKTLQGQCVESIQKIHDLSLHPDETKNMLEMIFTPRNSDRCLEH

[9] = qHTS assay to identify aromatase inhibitors - cell viability counter screen (AID 743084);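 also: cells stimulated with testosterone during compound exposure; nearly all actives have a fitted effect of over 55% in size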
[10] = target: Aryl hydrocarbon receptor (Homo sapiens) (UniProt P35869); assay: qHTS assay to identify small molecule that activate the aryl hydrocarbon receptor (AhR) signaling pathway (AID 743085); also: nearly all actives have a fitted effect of over 15% in size; also: potency is read from the fitted curve at half-maximal effect;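 as to activation: HG2L7.5c1 human HepG2 liver cells with stably integrated DRE-driven firefly reporter; series mostly up to about 70 µM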
Aryl hydrocarbon receptor (Homo sapiens), sequence (P35869 whole entry, looked up): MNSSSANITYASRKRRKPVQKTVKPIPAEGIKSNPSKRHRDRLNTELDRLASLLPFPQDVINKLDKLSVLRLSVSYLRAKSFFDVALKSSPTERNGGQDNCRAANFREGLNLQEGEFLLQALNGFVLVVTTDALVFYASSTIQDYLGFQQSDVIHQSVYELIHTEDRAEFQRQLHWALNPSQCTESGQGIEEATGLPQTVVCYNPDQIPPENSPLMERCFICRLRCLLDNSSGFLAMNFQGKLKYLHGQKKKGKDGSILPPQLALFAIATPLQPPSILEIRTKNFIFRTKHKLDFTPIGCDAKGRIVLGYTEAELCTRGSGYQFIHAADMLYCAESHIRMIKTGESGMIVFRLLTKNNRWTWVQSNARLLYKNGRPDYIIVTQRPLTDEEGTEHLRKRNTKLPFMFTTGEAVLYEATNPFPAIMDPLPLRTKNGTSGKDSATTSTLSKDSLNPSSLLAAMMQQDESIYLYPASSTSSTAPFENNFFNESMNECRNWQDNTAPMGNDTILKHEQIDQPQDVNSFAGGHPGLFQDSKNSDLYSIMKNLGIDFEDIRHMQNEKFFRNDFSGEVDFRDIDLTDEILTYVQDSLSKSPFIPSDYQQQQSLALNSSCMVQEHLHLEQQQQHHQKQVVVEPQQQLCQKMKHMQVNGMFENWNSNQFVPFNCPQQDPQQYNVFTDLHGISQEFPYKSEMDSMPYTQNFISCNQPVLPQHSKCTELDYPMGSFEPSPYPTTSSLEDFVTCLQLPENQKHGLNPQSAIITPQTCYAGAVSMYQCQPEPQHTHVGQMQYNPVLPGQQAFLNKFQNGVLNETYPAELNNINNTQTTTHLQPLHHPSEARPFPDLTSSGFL
Method in brief: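 24 h compound exposure, 37C, HepG2-derived HG2L7.5c1 cells with DRE-responsive luciferase. Readouts: fluorescence viability, then luminescence at room temperature after 30 min.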

[11] = qHTS assay to identify small molecule that activate the aryl hydrocarbon receptor (AhR) signaling pathway - cell viability counter screen (AID 743086);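 also: HepG2 liver cells carrying the AhR DRE luciferase reporter; series mostly up to about 70 µM; nearly all actives have a fitted effect of over 45% in size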
Method in brief: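 Cytotoxicity counter screen: CellTiter-Fluor signal (30 min, 37 C) in 4000 HepG2 cells/well carrying the DRE-luciferase reporter, following 24 h compound exposure at 37 C.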

[12] = target: Peroxisome proliferator-activated receptor gamma (Homo sapiens) (UniProt P37231); assay: qHTS assay to identify small molecule agonists of the peroxisome proliferator-activated receptor gamma (PPARg) signaling pathway (AID 743094; active = well fitted activation curve with a large enough effect in the signal ratio in the repeat runs, not every such curve was filed as active; the % refers to the signal ratio)
Peroxisome proliferator-activated receptor gamma (Homo sapiens), sequence (P37231 whole entry, looked up): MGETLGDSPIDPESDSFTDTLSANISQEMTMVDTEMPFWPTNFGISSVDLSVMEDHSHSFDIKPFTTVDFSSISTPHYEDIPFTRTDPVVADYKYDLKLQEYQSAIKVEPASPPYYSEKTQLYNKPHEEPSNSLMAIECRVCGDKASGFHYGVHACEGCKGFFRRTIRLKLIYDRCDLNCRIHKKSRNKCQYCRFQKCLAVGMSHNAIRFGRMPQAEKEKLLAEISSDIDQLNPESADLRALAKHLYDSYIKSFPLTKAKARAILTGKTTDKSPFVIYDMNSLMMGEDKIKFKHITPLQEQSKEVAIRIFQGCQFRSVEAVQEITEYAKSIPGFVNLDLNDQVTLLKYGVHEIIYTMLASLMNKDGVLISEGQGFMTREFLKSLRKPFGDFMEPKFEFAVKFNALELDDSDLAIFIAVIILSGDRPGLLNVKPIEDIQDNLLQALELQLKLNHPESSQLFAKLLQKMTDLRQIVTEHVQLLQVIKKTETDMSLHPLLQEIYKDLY
Method in brief: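 Agonist activity was taken from a beta-lactamase reporter (FRET substrate, 1 h at room temperature) in HEK293H cells carrying a PPARg UAS-bla construct. Compounds in DMSO were incubated 17 h at 37C after a 5 h cell pre-incubation.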

[13] = target: Peroxisome proliferator-activated receptor gamma (Homo sapiens) (UniProt P37231); assay: qHTS assay to identify small molecule antagonists of the peroxisome proliferator-activated receptor gamma (PPARg) signaling pathway (AID 743191; calls by dose curve; also: series mostly up to about 63 µM; nearly all actives have a fitted effect of over 30% in size)
Method in brief: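 Beta-lactamase reporter under UAS control in HEK293H PPARg-bla cells; compound treatment 17 h at 37C. Read-out: fluorescence intensity after 1 h room-temperature incubation with LiveBLAzer B/G FRET substrate.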

[14] = qHTS assay to identify small molecule antagonists of the peroxisome proliferator-activated receptor gamma (PPARg) signaling pathway - cell viability counter screen (AID 743194); also: nearly all actives have a fitted effect of over 55% in size
Method in brief: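 Viability was measured as CellTiter-Glo luminescence in GeneBLAzer PPARg UAS-bla HEK293H cells. These cells had been exposed 17 h at 37 C to compounds together with rosiglitazone at 50 nM final, with the beta-lactamase readout taken in the same wells.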

[15] = qHTS assay for small molecule agonists of the antioxidant response element (ARE) signaling pathway (AID 743202; active = well fitted activation curve with a large enough effect in the signal ratio in the repeat runs, not every such curve was filed as active; the % refers to the signal ratio)
Method in brief: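 Beta-lactamase reporter activity, read as fluorescence intensity, reflects ARE/Nrf2 pathway induction in HepG2 cells after 16 h compound exposure at 37 C; substrate loading was 2 h at room temperature.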

[16] = qHTS assay for small molecule agonists of the antioxidant response element (ARE) signaling pathway - cell viability counter screen (AID 743203; calls by dose curve; also: nearly all actives have a fitted effect of over 55% in size)
Method in brief: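 Viability counter screen: CellTiter-Glo luminescence, read after 30 min at room temperature, in ARE-bla HepG2 wells. Compound exposure lasted 16 h at 37C/5% CO2, following a 5 h pre-incubation of the cells after plating.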

[17] = qHTS assay for small molecule activators of the heat shock response signaling pathway - cell viability counter screen (AID 743209); also: nearly all actives have a fitted effect of over 50% in size
Method in brief: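 Cytotoxicity counter screen run in the same wells as the heat-shock bla reporter assay: HeLa HSE-bla cells, 5 h compound exposure at 37 C, viability read by CellTiter-Glo luminescence.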

[18] = qHTS assay for small molecule activators of the heat shock response signaling pathway (AID 743210; active = well fitted activation curve with a large enough effect in the signal ratio in the repeat runs, with a control signal flat, not every such curve was filed as active; the % refers to the signal ratio;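 also: HeLa cells with beta-lactamase reporter driven by heat shock elements; series mostly up to about 63 µM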)
Method in brief: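 Fluorescence from a cleaved B/G FRET substrate (2.5 h, room temp) reports HSE-driven beta-lactamase in HeLa cells treated 5 h at 37 C with DMSO-dissolved compounds.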

[19] = qHTS assay to identify small molecule agonists of the peroxisome proliferator-activated receptor delta (PPARd) signaling pathway - cell viability counter screen (AID 743211); also: nearly all actives have a fitted effect of over 55% in size
Method in brief: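 Luminescent ATP viability assay (CellTiter-Glo, 30 min RT) in UAS-bla HEK293H cells carrying the PPAR delta reporter construct, 3000 cells/well, after a 17 h compound treatment at 37 C.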

[20] = qHTS assay to identify small molecule antagonists of the estrogen receptor alpha (ER-alpha) signaling pathway - cell viability counter screen (AID 743074; calls by dose curve; also: nearly all actives have a fitted effect of over 45% in size)

SMILES | Potency [1] | outcome [2] | Potency [3] | Potency [4] | Potency [5] | Potency [6] | outcome [7] | outcome [8] | Potency [9] | Potency [10] | Potency [11] | Potency [12] | Potency [13] | outcome [14] | Potency [15] | outcome [16] | outcome [17] | outcome [18] | outcome [19] | Potency [20]
C=COC(=O)C(C)(CC)CCC(C)C (centres undefined) | inactive | inactive | inactive | inactive | inactive | inactive | inactive | inactive | inactive | inactive | inactive | inactive | inactive | inactive | inactive | inactive | inactive | inactive | inactive | 
O=C(CO)[C@@H](O)[C@H](O)[C@H](O)CO | inactive | inactive | inactive | inactive | inactive |  | inactive | inactive | inactive | inactive | inactive | inactive |  | inactive | inactive | inactive |  | inactive | inactive | inactive
CC1=CCC(O)(C(C)C)CC1 (centres undefined) | inactive | inactive |  | inactive |  |  | inactive | inactive | inactive | inactive | inactive | inactive | inactive | inactive | inactive |  | inactive | inactive | inactive | inactive
CN(C)CCN(C)CCN(C)C | inactive | inactive |  | inactive | inactive | inactive | inactive | inactive | inactive |  | inactive | inactive | inactive | inactive |  | inactive | inactive | inactive | inactive | inactive
CCCCCC(C)N (centres undefined) | inactive | inactive |  |  |  | inactive | inactive | inactive | inactive | inactive | inactive | inactive | inactive | inactive | inactive | inactive | inactive | inactive | inactive | inactive
CC(N)C12CC3CC(CC(C3)C1)C2 (centres undefined) | inactive | inactive |  | inactive | inactive |  | inactive | inactive | inactive |  | inactive | inactive | inactive | inactive |  |  | inactive | inactive | inactive | inactive
CC1CCC(CO)CC1 (centres undefined) | inactive | inactive |  | inactive | inactive |  | inactive | inactive | inactive | inactive | inactive |  |  | inactive | inactive |  | inactive | inactive | inactive | inactive
COc1cc(C(=O)OC(COCCC(C)C)CN2CCOCC2)cc(OC)c1OC (centres undefined) | inactive | inactive |  | inactive | inactive | inactive |  | inactive | inactive | inactive | inactive | inactive | inactive | inactive | inactive | inactive | inactive | inactive | inactive | inactive
CC(C)CC(C)(N)C#N (centres undefined) | inactive | inactive |  |  |  |  | inactive | inactive | inactive | inactive | inactive | inactive | inactive | inactive | inactive | inactive | inactive | inactive | inactive | inactive
Cc1ncc([C@@H](CCCCCCc2ccc3c(n2)NCCC3)CC(=O)O)cn1 | inactive | inactive |  | inactive | inactive | inactive | inactive | inactive |  |  |  | inactive |  |  |  | inactive | inactive | inactive | inactive | inactive
Nc1ccn([C@@H]2O[C@H](CO)[C@@H](O)C2O)c(=O)n1 (some centres undefined) | 376 nM (active) and 193 nM (active) | inactive |  | inactive | inactive |  | inactive | inactive | inactive | inactive | inactive | inactive |  | inactive |  | inactive |  | inactive | inactive | inactive
COC(=O)Nc1ccc(Cl)c(Cl)c1 | 60.8 µM (active) | inactive |  |  |  |  | inactive | inactive | inactive | 60.8 µM (active) | inactive | inactive | inactive | inactive | inactive | inactive | inactive | inactive | inactive | inactive
COc1cc(-c2ccc(=O)[nH]n2)ccc1OC(F)F | inactive | inactive |  | inactive |  |  | inactive | inactive | inactive |  | inactive | inactive |  | inactive | inactive | inactive | inactive | inactive | inactive | inactive
Nc1ccn([C@@H]2O[C@H](CO)[C@@H](O)[C@@H]2O)c(=O)n1 | 0.077 µM (active) | inactive |  | inactive | 24.3 µM (active) | inactive | inactive | inactive | inactive | inactive | inactive |  | inactive | inactive | inactive | inactive | inactive | inactive | inactive | inactive
CCCCc1ccc2c(n1)[C@@H](c1ccc(OC)cc1C[C@H](C)C(=O)O)[C@H](C(=O)O)[C@H]2c1ccc2c(c1)OCO2 | inactive | inactive |  | inactive | inactive |  | inactive | inactive | inactive | inactive | inactive | inactive | inactive | inactive | inactive |  | inactive | inactive | inactive | inactive
